Laboratory results: PubChem BioAssay
A number with no mark means an inactive call. The rule behind the calls is not given here.

What follows are compounds tested against Pantothenate synthetase (Mycobacterium tuberculosis (strain ATCC 25618 / H37Rv)) (UniProt P9WIL5) (assay: Coupled enzyme confirmation of inhibitors against recombinant Mtb PanC (AID 375;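 note: 0% = full reaction with vehicle and 100% = no enzyme background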)). Details: coupled enzyme assay; at 10 µM, stronger effect = higher value.
Chain of Pantothenate synthetase (Mycobacterium tuberculosis (strain ATCC 25618 / H37Rv)) (P9WIL5 whole entry, looked up): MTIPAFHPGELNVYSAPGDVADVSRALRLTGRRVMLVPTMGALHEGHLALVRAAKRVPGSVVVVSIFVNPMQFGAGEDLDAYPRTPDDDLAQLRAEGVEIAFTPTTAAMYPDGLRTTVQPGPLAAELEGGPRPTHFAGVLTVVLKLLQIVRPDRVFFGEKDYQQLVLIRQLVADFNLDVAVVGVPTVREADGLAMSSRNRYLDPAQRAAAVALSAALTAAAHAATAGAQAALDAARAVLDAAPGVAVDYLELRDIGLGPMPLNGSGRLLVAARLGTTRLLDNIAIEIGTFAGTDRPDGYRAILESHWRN

First: COC(=O)CSc1ncccc1-c1nc2ccccc2[nH]1
Second: CCOC(=O)c1ccc(NC2OC(=O)c3ccccc32)cc1 (stereo not given)
The inhibition of the first is lower: 0% for the first, 4% for the second.

Compared with `CCC(=O)N1CCc2cc(S(=O)(=O)CCC(=O)Nc3nc(C)cs3)ccc21`, `CCc1c(C)nc(N)n2c(SCC(=O)N3CCCc4ccccc43)nnc12` is lower in inhibition: 5% for the first, 2% for the second.

`NC(N)=NS(=O)(=O)c1ccc(N)cc1` and `CN(CC(=O)Nc1nccs1)S(=O)(=O)c1ccc(F)cc1` are the same in inhibition: 0% for the first, 0% for the second.

`CC(=O)C1=C(C)Nc2ncnn2C1c1cccc(OCc2ccccc2)c1` (stereo not given) and `CC1(C)NC(=O)N(CC(O)COc2ccc(-c3ccccc3)cc2)C1=O` (stereo not given) are the same in inhibition: 0% for the first, 0% for the second.

`COc1ccc(-n2c(Cc3cccn3C)nnc2SCC(=O)Nc2cccc(Cl)c2)cc1` and `O=C(CSc1nnc(-c2ccccc2Br)o1)Nc1cccc2ccccc12` are the same in inhibition: 2% for the first, 2% for the second.

Going from `COC(=O)c1cc(=O)n(Cc2ccc3c(c2)OCO3)c(=Nc2ccccc2)s1` to `O=C(Nc1cccc2ncccc12)c1ccc2c(c1)OCCO2`, the inhibition falls from 7% to 0%.

Compared with `O=C(O)C1CC=CCC1C(=O)Nc1cc(Cl)ccc1Cl` (stereo not given), `Cc1cnc(C(=O)Nc2ccc(N3CCN(C(=O)OC(C)(C)C)CC3)cc2)cn1` is lower in inhibition: 1% for the first, 0% for the second.

`CCOc1cc(C(=O)NCc2nnc(SCC(=O)OC)n2C)cc(OCC)c1OCC` and `Cc1cc(C(=O)CSCCCn2c(=O)[nH]c3ccccc32)c(C)n1C` are the same in inhibition: 2% for the first, 2% for the second.

First: Cc1cc(NC(=O)CCCC(=O)Nc2ccc(F)cc2)no1
Second: COc1ccc(N(C)C(=O)CCS(=O)(=O)c2cccc3nonc23)cc1
The inhibition of the first is higher: 4% for the first, 1% for the second.

First: CCN1CCN(C(=O)C2CCN(C(=O)c3cc4sccc4n3CC)CC2)CC1
Second: CCN1CCN(C(=O)c2cn(CC)c3ccc(S(=O)(=O)N(C)C)cc3c2=O)CC1
The inhibition of the first is higher: 14% for the first, 0% for the second.

First: CCOC(=O)n1c(=O)oc2cc(S(=O)(=O)N3CCCCC3)ccc21
Second: CCC(NS(=O)(=O)c1ccc(C)cc1)C(=O)N1CCC2(O)CCCCC2C1 (stereo not given)
The inhibition of the first is higher: 7% for the first, 6% for the second.

First: OC1(c2cccc(C(F)(F)F)c2)CCN(c2ccc(-c3ccccc3)nn2)CC1
Second: O=C(c1cnn2c(C(F)(F)F)cc(-c3ccco3)nc12)N1CCc2ccccc2C1
The inhibition of the first is lower: 0% for the first, 3% for the second.

Going from `CC1Cc2ccccc2N1C(=O)c1cnsn1` (stereo not given) to `CC1Oc2ccccc2N(Cc2ccccc2Cl)C1=O` (stereo not given), the inhibition rises from 0% to 9%.

`c1ccc2c(c1)[nH]c1c(N3CCC4(CC3)OCCO4)ncnc12` and `O=C(c1cccc2ccccc12)N1CCC(N2CCN(c3ccccc3)CC2)CC1` are the same in inhibition: 0% for the first, 0% for the second.

`Cc1ccccc1N(CC(=O)NCC1CCCO1)C(=O)C1(C)CC(=O)N=C2C=CC=CN21` (stereo not given) and `O=C(CSc1nnc(-c2cccs2)o1)NCC1CN(Cc2ccccc2)CCO1` (stereo not given) are the same in inhibition: 0% for the first, 0% for the second.

`Clc1ccc(C2=Nn3c(nnc3-c3n[nH]c4c3CCC4)SC2)cc1Cl` and `O=c1c(F)cn(C2CCCO2)c(=O)n1Cc1c(F)cccc1Cl` (stereo not given) are the same in inhibition: 0% for the first, 0% for the second.

`CCOc1ccc2c(O)csc2c1` and `COc1ccccc1NC1=C(C)C(=O)CC1` are the same in inhibition: 0% for the first, 0% for the second.

`CC(C)Cc1ccc(C(C)C(=O)O)cc1` (stereo not given) and `CN1CCN(C(=O)c2ccccc2N(Cc2ccccc2)S(C)(=O)=O)CC1` are the same in inhibition: 0% for the first, 0% for the second.

Going from `C/C=C(\C)c1nnc(NC(=O)C(C)C)s1` to `Cc1ccc(C)c(N2CCN(C(=O)c3ccc(CS(=O)(=O)c4ccccc4C)o3)CC2)c1`, the inhibition rises from 1% to 8%.

Compared with `C#CCOC(=O)C1C2C=CC(C2)C1C(=O)O` (stereo not given), `C=C(c1ccc(O)cc1)c1ccc(O)cc1` is lower in inhibition: 1% for the first, 0% for the second.
